From PubChem BioAssay (EPA / NIEHS)
Records with an inconclusive call do not appear. Activity calls are given as the source filed them. Rule for the calls: active = hit-call score of the fitted dose curve at least 0.9, where 1 is the maximum; inconclusive = response in the unintended direction; inactive = score below 0.9.

Experiment: TOX21_p53_BLA_p3_viability: Viability Assessment in the Tox21 HCT-116 p53 Agonism Beta-lactamase Assay, Phase 3 (AID 2283593);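 note: cells exposed to compound for 16 h before reading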
Excerpt: TOX21_p53_BLA_p3 is a cell-based, single-readout assay that uses HCT116, a human intestinal cell line, […] in a 1536-well plate.TOX21_p53_BLA_p3_viability is an assay readout measuring cellular ATP content and detected with CellTiter-Glo Luciferase-coupled ATP quantitation.TOX21_p53_BLA_p3_viability used a type of viability reporter where loss-of-signal activity can be used to understand changes in the cell viability. Furthermore, this assay endpoint can be referred to as a secondary readout, because this assay has produced multiple assay endpoints where this one serves a viability function. To generalize the intended target to other relatable targets, this assay endpoint is annotated to the cell cycle intended target family, where the subfamily is cytotoxicity.
Thawing Method: Place 14 mL of pre-warmed thaw medium into a 15 mL of conical tub. Remove the vial of cells to be thawed from liquid nitrogen and thaw rapidly by placing at 37C in a water bath with gentle agitation for 1-2 minutes. Decontaminate the vial by wiping with 70% ethanol before opening in a biological safety cabinet. Transfer the vial contents drop-wise into 14 mL of thaw medium in a sterile 15-mL conical tub. Centrifuge cells at 900 rpm for 4 minutes and resuspend in thaw medium. Transfer contents to the T75 tissue culture flask containing Thaw Medium and place flask in a humidified 37C/5% CO2 incubator. Switch to growth medium at first passage.Propagation Method: Aspirate medium, rinse once in DPBS, add 0.25% Trypsin/EDTA and swirl to coat the cell evenly. Add an equal volume of Growth Medium to inactivate Trypsin after 2-3 minutes incubation at 37C. Centrifuge cells at 900 rpm for 4 minutes and resuspend in growth medium. Cell should be passage or fed at least twice a week.Assay Protocol: Harvest cells from culture in growth medium and resuspend in assay medium. 2.2 Dispense 4000 cells/5 uL/well into 1536-well black/clear bottom plates using a Multidrop dispenser. After the cells were incubated at 37C for 5 hours, 23 nL of compounds dissolved in DMSO were transferred to the assay plate by a PinTool resulting in a 217-fold dilution. Incubate the plates for 16 hours at 37C, 5% CO2. Add 1 uL of 6X LiveBLAzer FRET B/G (CCF4-AM) Substrate Mixture to each well using a BioRAPTR dispenser and incubate the plates at room temperature for 2 hours. Measure fluorescence intensity at 460 and 530 nm emission and 405 nm excitation by an Envision detector. Data is expressed as the ratio of 460nm/530nm emissions. Add 4 uL of Cell-titer Glo to each well using BioRAPTR and incubate the plates at room temperature for […]. For cell viability readout that measures cytotoxicity, 4 ul/well of CellTiter-Glo reagent was added into the assay plates using a Flying Reagent Dispenser. After 30 min incubation at room temperature, the luminescence intensity in the plates was measured using a ViewLux plate reader.

Row | Compound | AC50 | outcome
1 | Oc1cccc[c]1[Hg][Cl] | 9.5 µM (active) | –
2 | N=C(N)[Se] | – | inactive
3 | Oc1ccc(Cl)c(Cl)c1 | – | inactive
4 | ClC(Cl)(Cl)C(Cl)(Cl)Cl | – | inactive
5 | CC(C)(O)[C@@H]1[C@H]2OC(=O)[C@@H]1[C@]1(O)C[C@H]3O[C@]34C(=O)O[C@H]2[C@]14C (tested in a mixture with another compound) | – | inactive
6 | O=C(O)C(Cl)Br (stereo not given) | – | inactive
7 | Cc1nnc2n1-c1sc(CCC(=O)N3CCOCC3)cc1C(c1ccccc1Cl)=NC2 | – | inactive
8 | CCOC(=O)NC(C)(C)Cc1ccc(Cl)cc1 | – | inactive
9 | CCCCNP(N)(N)=S | – | inactive
10 | O=C(Cl)/C=C/C(=O)Cl | – | inactive
11 | C[C@@H]1O[C@@H](O[C@@H]2C=C3CC[C@@H]4[C@H](CC[C@]5(C)[C@@H](c6ccc(=O)oc6)CC[C@]45O)[C@@]3(C)CC2)[C@H](O)[C@H](O)[C@H]1O | 0.0134 µM (active) | –
12 | C[C@H]1O[C@H](OC2[C@@H](O)[C@@H](O)C(O)[C@H](O)[C@H]2O)[C@@H](N)C[C@@H]1N=C(N)C(=O)O (stereo not given in full) | – | inactive
13 | C[C@]12CCC(=O)C[C@@H]1CC[C@@H]1[C@@H]2CC[C@@]2(C)[C@H]1CC[C@]2(C)O | – | inactive
14 | Nc1ccncc1 | – | inactive
15 | Clc1ccc(-c2ccc(Cl)c(Cl)c2Cl)c(Cl)c1Cl | – | inactive
16 | CCCCc1c(C)nc(NCC)[nH]c1=O | – | inactive
17 | [Hg+2].[I-].[I-] | 70.1 µM (active) | –
18 | COC(=O)[C@H]1[C@@H](OC(=O)c2ccccc2)C[C@@H]2CC[C@H]1N2C | – | inactive
19 | CCOP(=O)(OCC)OCC | – | inactive
20 | N#CC1(N=NC2(C#N)CCCCC2)CCCCC1 | – | inactive

Row | Compound | AC50 | outcome
21 | COc1ccc(OC)c([C@@H](O)[C@H](C)N)c1 | – | inactive
22 | CCC(=O)O[C@]1(c2ccccc2)CCN(C)C[C@H]1C | – | inactive
23 | S=C=S | – | inactive
24 | ClCC(Br)CBr (stereo not given) | – | inactive
25 | Nc1c(Br)cc([N+](=O)[O-])cc1[N+](=O)[O-] | – | inactive
26 | Cc1ccc(-c2nc3ccc(C)cn3c2CC(=O)N(C)C)cc1 | – | inactive
27 | O=c1oc2ccccc2c(O)c1Cc1c(O)c2ccccc2oc1=O | 0.819 µM (active) | –
28 | C#CC(C)(O)CC (stereo not given) | – | inactive
29 | C[C@]12N[C@H](Cc3ccccc31)c1ccccc12 | – | inactive
30 | CC(C)(C)C(=O)C(Cl)Cl | – | inactive
31 | CC1CCC(C(C)C)C(OC(=O)c2ccccc2N)C1 (stereo not given) | 23 µM (active) | –
32 | CC(C)COP(=O)(OCC(C)C)OCC(C)C | – | inactive
33 | O=c1c2ccccc2c(=O)c2c1cc(Cl)c1[nH]c3c([nH]c12)c(Cl)cc1c(=O)c2ccccc2c(=O)c13 | – | inactive
34 | CSc1ccc(C(=O)C(C)(C)N2CCOCC2)cc1 | – | inactive
35 | NCC(O)c1ccc(O)cc1 (stereo not given) | – | inactive
36 | Cc1cccc2sc3nncn3c12 | – | inactive
37 | c1ccc(C2(N3CCCC3)CCCCC2)cc1 | 33.1 µM (active) | –
38 | CC(C)NCC(O)c1ccc([N+](=O)[O-])cc1 (stereo not given) | – | inactive
39 | C[N+]1(C)[C@@H]2CC[C@H]1CC(OC(=O)c1c[nH]c3ccccc13)C2 (stereo not given in full) | – | inactive
40 | O=C(Cl)CCl | – | inactive
